Experimental data: PubChem BioAssay
The source made the active and inactive calls.

Assays:
[1] = small molecules captured by biotinylated probe aFSTL3 – biochemical, small-molecule microarray, fluorescence 635/667, stem cell growth factor project, primary screen (AID 1064); details: higher = more signal;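 note: measures binding of the biotinylated anti-FSTL3 antibody to printed compounds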
[2] = binders from COS7 lysate, DM2A8 probe, primary screen, torsin A project, cell lysate, small-molecule microarray, fluorescence 635/667 (AID 1065); details: higher = more signal, COS7 lysate expressing mutant human TOR1A
[3] = small molecules captured by biotinylated probe aFGF2 – biochemical, small-molecule microarray, fluorescence 635/667, stem cell growth factor project, primary screen (AID 1067); details: higher = more signal;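 note: measures binding of biotinylated aFGF2 protein to printed compounds on slides; z-score merges feature fluorescence and signal-to-noise across triplicate slides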
[4] = small molecules captured by biotinylated probe aFGF10 – biochemical, small-molecule microarray, fluorescence 635/667, stem cell growth factor project, primary screen (AID 1071); details: higher = more signal;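 note: score merges 667 nm spot intensity and signal to noise from triplicate slides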
[5] = target: Neurogenic locus notch homolog protein 2 (Homo sapiens) (UniProt Q04721); experiment: small molecules binding Notch2 protein – biochemical, small-molecule microarray, 635 nm fluorescence, stem cell growth factors, primary screen (AID 1073); details: higher = more signal
[6] = target: Pro-neuregulin-1, membrane-bound isoform (Homo sapiens) (UniProt Q02297); experiment: small molecules binding neuregulin-1 protein – biochemical, small-molecule microarray, fluorescence 635/667, psychiatric disease protein project, primary screen (AID 1075); details: NRG1 binding, 635 nm fluorescence, higher = more signal;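 note: score combines 667 nm spot fluorescence with signal to noise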
[7] = test system: Neuregulin-1 EGF-like domain; experiment: small molecules binding NRG1 EGF domain – biochemical, small-molecule microarray, 635 nm fluorescence, primary screen (AID 1081); details: higher = more signal;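 note: binding of the protein to compounds printed on small-molecule microarray slides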
[8] = FRG1 expression reporter modulators in myotubes – cell-based, C2C12 myotubes, firefly/Renilla luciferase, luminescence, FRG1 inhibition for FSHD, primary screen (AID 1084); details: FRG1 promoter luciferase, higher = more signal, called active from +8 up or from −8 down
[9] = small molecules captured by biotinylated probe aFST – biochemical, small-molecule microarray, fluorescence 635/667, stem cell growth factor project, primary screen (AID 1086); details: higher = more signal;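 note: score merges 667 nm fluorescence with signal-to-noise of each printed compound spot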
[10] = binders of probe aHhip on microarray, primary screen, stem cell growth factor project, biochemical, small-molecule microarray, fluorescence 635/667 (AID 1087); details: higher = more signal;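 note: score merges spot fluorescence at 667nm with spot signal to noise ratio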

Neurogenic locus notch homolog protein 2 (Homo sapiens), sequence (Q04721 whole entry, looked up, canonical isoform): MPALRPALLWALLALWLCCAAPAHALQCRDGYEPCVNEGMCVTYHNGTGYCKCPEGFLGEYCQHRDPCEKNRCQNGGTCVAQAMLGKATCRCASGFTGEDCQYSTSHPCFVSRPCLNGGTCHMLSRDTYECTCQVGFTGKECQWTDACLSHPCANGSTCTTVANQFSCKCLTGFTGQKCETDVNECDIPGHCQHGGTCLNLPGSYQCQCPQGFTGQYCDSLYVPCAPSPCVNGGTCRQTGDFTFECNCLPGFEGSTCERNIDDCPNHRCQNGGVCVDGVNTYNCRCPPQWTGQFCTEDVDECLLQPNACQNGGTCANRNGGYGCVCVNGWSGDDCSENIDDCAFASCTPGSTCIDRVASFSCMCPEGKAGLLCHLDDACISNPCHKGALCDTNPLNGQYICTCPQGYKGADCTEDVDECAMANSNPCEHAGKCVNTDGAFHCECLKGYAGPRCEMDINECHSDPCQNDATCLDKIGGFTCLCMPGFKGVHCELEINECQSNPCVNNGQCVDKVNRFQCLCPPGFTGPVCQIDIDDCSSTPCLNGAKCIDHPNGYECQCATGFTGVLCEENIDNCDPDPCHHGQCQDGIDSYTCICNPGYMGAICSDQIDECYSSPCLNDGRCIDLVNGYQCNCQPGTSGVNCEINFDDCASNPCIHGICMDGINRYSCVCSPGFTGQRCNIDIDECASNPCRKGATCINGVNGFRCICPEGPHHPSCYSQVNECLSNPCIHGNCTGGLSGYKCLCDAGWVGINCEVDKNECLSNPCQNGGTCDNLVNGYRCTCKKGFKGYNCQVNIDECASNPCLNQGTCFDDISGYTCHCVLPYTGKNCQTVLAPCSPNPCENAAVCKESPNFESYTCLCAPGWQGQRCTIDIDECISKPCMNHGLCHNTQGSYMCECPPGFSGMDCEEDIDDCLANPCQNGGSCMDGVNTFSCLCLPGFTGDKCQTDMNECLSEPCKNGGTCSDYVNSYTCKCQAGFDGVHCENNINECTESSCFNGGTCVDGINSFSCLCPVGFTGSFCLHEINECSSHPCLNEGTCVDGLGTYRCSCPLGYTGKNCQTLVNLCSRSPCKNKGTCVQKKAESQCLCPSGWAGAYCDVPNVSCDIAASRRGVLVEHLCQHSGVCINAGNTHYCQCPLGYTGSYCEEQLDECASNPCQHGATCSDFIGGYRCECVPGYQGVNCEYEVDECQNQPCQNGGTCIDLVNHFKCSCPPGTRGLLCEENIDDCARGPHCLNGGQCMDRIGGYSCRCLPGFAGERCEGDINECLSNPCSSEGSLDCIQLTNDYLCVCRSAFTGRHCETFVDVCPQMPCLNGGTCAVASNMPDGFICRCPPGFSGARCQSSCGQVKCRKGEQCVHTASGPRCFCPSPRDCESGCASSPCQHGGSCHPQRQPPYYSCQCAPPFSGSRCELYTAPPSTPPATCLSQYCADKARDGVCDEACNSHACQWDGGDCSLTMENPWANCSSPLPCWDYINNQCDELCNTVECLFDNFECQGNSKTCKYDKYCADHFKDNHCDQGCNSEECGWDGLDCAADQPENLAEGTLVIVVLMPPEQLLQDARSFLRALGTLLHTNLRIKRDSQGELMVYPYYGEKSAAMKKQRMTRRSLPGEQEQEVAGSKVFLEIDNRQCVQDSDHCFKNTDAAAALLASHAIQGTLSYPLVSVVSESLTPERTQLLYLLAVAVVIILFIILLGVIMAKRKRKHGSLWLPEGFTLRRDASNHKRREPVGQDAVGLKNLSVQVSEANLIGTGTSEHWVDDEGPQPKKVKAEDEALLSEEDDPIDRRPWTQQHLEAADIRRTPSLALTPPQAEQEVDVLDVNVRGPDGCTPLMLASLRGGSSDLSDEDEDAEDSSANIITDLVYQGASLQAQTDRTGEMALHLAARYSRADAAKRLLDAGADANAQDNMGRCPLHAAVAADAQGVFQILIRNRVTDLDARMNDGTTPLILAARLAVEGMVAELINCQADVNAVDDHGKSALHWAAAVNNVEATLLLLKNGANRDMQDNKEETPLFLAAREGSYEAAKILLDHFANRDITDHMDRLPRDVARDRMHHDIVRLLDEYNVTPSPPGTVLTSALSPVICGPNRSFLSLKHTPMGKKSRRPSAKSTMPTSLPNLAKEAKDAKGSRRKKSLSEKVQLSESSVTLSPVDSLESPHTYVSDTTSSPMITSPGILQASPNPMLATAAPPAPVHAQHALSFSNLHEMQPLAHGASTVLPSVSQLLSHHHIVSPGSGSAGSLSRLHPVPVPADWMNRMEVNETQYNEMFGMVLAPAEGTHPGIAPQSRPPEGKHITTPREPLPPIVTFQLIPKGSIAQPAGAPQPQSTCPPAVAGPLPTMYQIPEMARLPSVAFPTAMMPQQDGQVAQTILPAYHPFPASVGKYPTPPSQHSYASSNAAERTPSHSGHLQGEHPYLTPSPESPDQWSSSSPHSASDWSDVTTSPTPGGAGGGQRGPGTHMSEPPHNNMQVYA
Pro-neuregulin-1, membrane-bound isoform (Homo sapiens), sequence (Q02297 whole entry, looked up, the tested form may be a part, canonical isoform): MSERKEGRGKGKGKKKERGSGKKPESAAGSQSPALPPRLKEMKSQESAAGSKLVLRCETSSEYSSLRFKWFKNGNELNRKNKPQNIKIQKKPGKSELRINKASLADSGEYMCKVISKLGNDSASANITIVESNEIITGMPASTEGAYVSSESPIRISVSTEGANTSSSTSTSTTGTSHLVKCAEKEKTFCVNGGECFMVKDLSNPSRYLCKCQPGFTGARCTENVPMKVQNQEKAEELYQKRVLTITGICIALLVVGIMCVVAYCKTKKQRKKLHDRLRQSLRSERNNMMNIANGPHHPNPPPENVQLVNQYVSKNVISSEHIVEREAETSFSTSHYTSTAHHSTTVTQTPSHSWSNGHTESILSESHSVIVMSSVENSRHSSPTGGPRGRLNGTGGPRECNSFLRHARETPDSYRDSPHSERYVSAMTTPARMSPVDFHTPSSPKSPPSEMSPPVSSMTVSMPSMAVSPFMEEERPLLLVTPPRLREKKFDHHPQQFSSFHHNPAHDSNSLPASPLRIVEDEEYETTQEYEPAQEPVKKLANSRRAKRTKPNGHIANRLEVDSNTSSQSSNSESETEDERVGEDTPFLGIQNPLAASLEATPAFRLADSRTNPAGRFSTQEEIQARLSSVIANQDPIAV

Compound	composite z-score [1]	composite z-score [2]	composite z-score [3]	composite z-score [4]	composite z-score [5]	composite z-score [6]	composite z-score [7]	z-score [8]	composite z-score [9]	composite z-score [10]
CC(C)C[C@H]1NC(=O)[C@H](C)NC(=O)[C@@]23C(=O)N[C@@H](Cc4ccccc4)C2[C@H](C)[C@@]2(C)O[C@H]2C3/C=C/C/C=C\CNC1=O (stereo not given in full)	-0.021	0.366	-0.104	-0.0496	-0.465	0.0659	0.511	0.171 (inactive)	-0.521	-0.54
CC(C)C(CO)N1C(=O)[C@@H]2[C@H]3C(=O)OCC=C[C@H]3OC23C=CCN(Cn2nnc4ccccc42)C(=O)[C@@H]13 (stereo not given in full)	0.449	-0.292	-0.192	-0.579	-1.06	-0.78	0.332	-0.194 (inactive)	-0.499	-0.137
[N-]=[N+]=NCc1ccccc1C[C@@]1(C(=O)NCCN2CCOCC2)N=C(c2ccc(OCCCO)cc2)O[C@@H]1c1ccccc1CN=[N+]=[N-]	-0.166	0.69	0.105	0.924	1.26	1.27	1.21	-2.25 (inactive)	1.59	0.0053
NC(=O)NCC#Cc1ccc2c(c1)[C@]1(C(=O)N2)[C@H](c2ccc(O)cc2)N2[C@H](c3ccccc3)[C@H](c3ccccc3)OC(=O)[C@H]2[C@@H]1C(=O)NC[C@H](O)c1ccccc1	1.38	-1.23	-0.132	-1.17	-1.17	0.831	-0.18	-0.0208 (inactive)	-0.268	0.172
COC(=O)[C@@]1(Cc2ccc(OC)cc2)[C@H]2c3cc(C(=O)N(C)C)n(Cc4cc(C)n(C)n4)c3C[C@H]2CN1C(=O)c1ccccc1	0.223	0.221	0.468	1.26	1.33	1.92	1.31	2 (inactive)	0.732	0.309
C[N+](C)(C)CCCCNC(=O)[C@H]1C[C@H]2C(=O)NCC(=O)N2[C@H]1c1ccc(O)cc1	-0.392	1.83	-0.0466	1.12	0.943	0.584	1.38	0.0635 (inactive)	0.383	-0.156
C=CC[C@@]1(C(=O)NCCN2CCOCC2)N=C(c2ccc(OCCCO)cc2)O[C@@H]1c1ccccc1	0.424	1.64	0.0342	0.66	0.52	0.595	1.36	0.254 (inactive)	1.16	0.124
COc1ccccc1CN1C(=O)c2ccccc2[C@@H](C(=O)NCC(C)C)[C@@H]1c1ccc(CO)cc1	0.482	-0.117	0.0342	-0.0779	1.07	0.869	0.7	-1.97 (inactive)	0.0346	-0.0994
COC(=O)C(CC#Cc1ccc2c(c1)[C@]1(C(=O)N2)[C@H](c2ccc(O)cc2)N2[C@H](c3ccccc3)[C@H](c3ccccc3)OC(=O)[C@H]2[C@@H]1C(=O)O)C(=O)OC	-0.331	-0.11	-0.132	0.206	0.63	0.82	0.798	0.831 (inactive)	1.25	0.0505
CC(C)C[C@@H]1NC(=O)[C@@H]2C[C@H](C(=O)NCc3ccc(F)cc3)[C@H](c3ccc(O)cc3)N2C1=O	0.454	0.0392	-0.017	0.0187	0.245	0.346	1.16	-0.331 (inactive)	-0.512	-0.201
COC(=O)c1ccc(OC)c(/C=C\CC(CCc2ccccc2)OC(=O)c2ccncc2)c1 (stereo not given)	0.233	0.767	-0.22	-0.293	-0.714	-0.0697	0.0883	-2.63 (inactive)	-0.432	-0.146
C#CCOC(=O)N[C@H](C=CCCCC)c1ccccc1	0.209	0.108	0.0934	0.239	1.33	2.33	1.31	-0.237 (inactive)	0.129	0.382
COC(=O)[C@@]1(Cc2ccc(F)cc2)[C@H]2c3cc(C(=O)N(C)C)n(Cc4ccc(C)c(F)c4F)c3C[C@H]2CN1C(=O)c1ccccc1	0.896	0.0685	0.0697	0.795	1.62	1.71	1.36	0.55 (inactive)	0.758	0.177
CCOC(=O)C1=CC[C@@H](c2cccc(Br)c2)N(S(=O)(=O)c2ccc(C)cc2)[C@H]1c1ccc([N+](=O)[O-])cc1	-0.508	2.18	-0.0535	0.928	1.52	0.674	1.11	-1.74 (inactive)	0.339	0.305
[N-]=[N+]=NCc1ccccc1[C@H]1OC(c2ccc(OCCCO)cc2)=N[C@@]1(Cc1ccccc1N=[N+]=[N-])C(=O)N1CCCCC1	0.398	0.221	0.141	0.263	1.32	1.32	1.04	-1.6 (inactive)	1.41	-0.199
